Measurements: the supplement of paper PMC10646978
A number with no mark means an inactive call.

The molecules below were run on RAW-Dual (murine macrophage reporter line) (assay: viability score (confluency relative to resting cells, overnight) (fraction); higher = more viable, active = viable (0.7 or more)). Conditions: modulator concentration 10 µM.
How it was run: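 RAW-Dual macrophages in 384-well plates were treated overnight with compound at 10 μM final. IncuCyte imaging recorded confluency, and IncuCyte software built two confluency masks across every imaged well. The viability score expresses confluency relative to resting cells and was judged against a cutoff, which a compound met only if both masks exceeded 70% of resting cells.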

Compound | viability score
Cc1cc(=O)nc(SCCc2ccccc2)[nH]1 | 0.687
CC(=O)c1c(C(C)=O)c(C)n(-c2ccccc2N)c1C | 1.01 (active)
Cc1ccc(CCC(=O)N2CC(N3C(=O)C4CC=CCC4C3=O)C2)cc1F (stereo unspecified) | 1 (active)
CCN(CC)C(=O)N1CCN(C)CC1.O=C(O)CC(O)(CC(=O)O)C(=O)O | 0.995 (active)
CC1CC2(NC(=O)NC2=O)C(C)CN1C (stereo unspecified) | 1 (active)
COc1ccc(NC(=O)CN2C(=O)c3ccccc3C2=O)c([N+](=O)[O-])c1 | 1.01 (active)
COc1ccccc1N1CCN(CC(O)COc2cccc3ccccc23)CC1 (stereo unspecified) | 0.967 (active)
COc1cc2c(Oc3ccc4[nH]c(C)cc4c3F)ncnc2cc1OCCCN1CCCC1 | 1 (active)
CCOc1ccc(Cc2cc([C@@H]3O[C@H](SC)[C@@H](O)[C@H](O)[C@H]3O)ccc2Cl)cc1 | 0.694
Cc1cn(-c2cc(NC(=O)c3ccc(C)c(Nc4nccc(-c5cnccn5)n4)c3)cc(C(F)(F)F)c2)cn1 | 0.988 (active)
O=C(Nc1ccc(-c2cn3ccsc3n2)cc1)C1CCCC1 | 0.962 (active)
O=Cc1ccc(OCc2cccc([N+](=O)[O-])c2)c(Br)c1 | 1 (active)
CN(C)CC(c1ccc(O)cc1)C1(O)CCCCC1.O=C(O)CCC(=O)O (stereo unspecified) | 0.633
O=C(CCCCCN1C(=O)c2cccc3cccc(c23)C1=O)NCCCO | 0.993 (active)
Cc1cc(C(=O)Nc2ccccc2S(C)(=O)=O)no1 | 1 (active)
N#CC(=Cc1cn(Cc2ccccc2Cl)c2ccccc12)c1nn(CCO)c(N)c1C#N | 1.02 (active)
